Columns and labels:
Assay in all cases: thermal shift delta Tm vs DMSO control; higher = stronger stabilization (binding)
Conditions in all cases: 12.5 µM; protein concentration 2 µM
[1] = tested on: LOC_OS01G01410-cb001
Procedure, shortened: (§1)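 Thermal shift values come from differential scanning fluorimetry on purified rice kinase domains made in E. coli, with melting temperatures obtained from Boltzmann fits. Samples of 19.5 μl held 2 μM kinase, 100 mM potassium phosphate pH 7.5, 150 mM NaCl, 10% glycerol, 5 × SYPRO Orange and compound in DMSO, and were heated from 25°C to 95°C at 0.05°C/s. Each shift is a triplicate mean relative to the DMSO-only protein sample.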

[2] = tested on: LOC_OS01G02750-cb003
Procedure, shortened: as §1

[3] = tested on: LOC_OS01G10900-cb004
Procedure, shortened: as §1

[4] = tested on: LOC_OS01G13800-cb001
Procedure, shortened: as §1

[5] = tested on: LOC_OS01G14860-cb001
Procedure, shortened: as §1

[6] = tested on: LOC_OS01G21960-cb002
Procedure, shortened: as §1

[7] = tested on: LOC_OS01G39600-cb002
Procedure, shortened: as §1

[8] = tested on: LOC_OS01G48390-cb002
Procedure, shortened: as §1

[9] = tested on: LOC_OS01G51400-cb002
Procedure, shortened: as §1

[10] = tested on: T1, LOC_OS01G52050-cb004
T1 sequence (whole entry): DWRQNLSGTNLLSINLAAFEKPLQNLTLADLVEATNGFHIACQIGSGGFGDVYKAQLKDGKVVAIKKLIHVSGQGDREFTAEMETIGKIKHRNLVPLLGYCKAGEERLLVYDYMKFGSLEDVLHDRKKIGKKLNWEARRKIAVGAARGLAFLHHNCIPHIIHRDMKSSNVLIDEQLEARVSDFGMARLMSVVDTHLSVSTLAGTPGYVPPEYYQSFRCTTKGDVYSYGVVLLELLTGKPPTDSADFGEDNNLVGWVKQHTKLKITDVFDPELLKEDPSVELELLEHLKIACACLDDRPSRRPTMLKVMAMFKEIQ
Procedure, shortened: as §1

[11] = tested on: LOC_OS01G57100-cb003
Procedure, shortened: as §1

[12] = tested on: LOC_OS01G60330-cb001
Procedure, shortened: as §1

[13] = tested on: LOC_OS01G60700-cb002
Procedure, shortened: as §1

[14] = tested on: LOC_OS01G63280-cb003
Procedure, shortened: as §1

[15] = tested on: LOC_OS01G67340-cb003
Procedure, shortened: as §1

[16] = tested on: LOC_OS01G70970-cb002
Procedure, shortened: as §1

[17] = tested on: LOC_OS02G07810-cb001
Procedure, shortened: as §1

[18] = tested on: LOC_OS02G08530-cb003
Procedure, shortened: as §1

[19] = tested on: LOC_OS02G14120-cb001
Procedure, shortened: as §1

[20] = tested on: LOC_OS02G17970-cb001
Procedure, shortened: as §1
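Note: purified Escherichia coli-expressed rice kinase domain construct.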

| SMILES | thermal shift delta Tm [1] | thermal shift delta Tm [2] | thermal shift delta Tm [3] | thermal shift delta Tm [4] | thermal shift delta Tm [5] | thermal shift delta Tm [6] | thermal shift delta Tm [7] | thermal shift delta Tm [8] | thermal shift delta Tm [9] | thermal shift delta Tm [10] | thermal shift delta Tm [11] | thermal shift delta Tm [12] | thermal shift delta Tm [13] | thermal shift delta Tm [14] | thermal shift delta Tm [15] | thermal shift delta Tm [16] | thermal shift delta Tm [17] | thermal shift delta Tm [18] | thermal shift delta Tm [19] | thermal shift delta Tm [20] |
| --- | --- | --- | --- | --- | --- | --- | --- | --- | --- | --- | --- | --- | --- | --- | --- | --- | --- | --- | --- | --- |
| N#CC[C@H](C1CCCC1)n1cc(-c2ncnc3[nH]ccc23)cn1 | 0.74 °C | 1.15 °C | 0.65 °C | -0.01 °C | 1.62 °C | 1.47 °C | 0.6 °C | 0.4 °C | -0.02 °C | 0.98 °C | 0.48 °C | 1.16 °C | 0.62 °C | 0.56 °C | 0.07 °C | 0.28 °C | 1.11 °C | 1.14 °C | 3.58 °C | 0.47 °C |
| CO[C@@H](C(=O)N1Cc2[nH]nc(NC(=O)c3ccc(N4CCN(C)CC4)cc3)c2C1)c1ccccc1 | 3 °C | 1.69 °C | 6.13 °C | -0.31 °C | 0.54 °C | 0.38 °C | 1.14 °C | 3.55 °C | 0.01 °C | 0.36 °C | 0.28 °C | 1.12 °C | 0.4 °C | 0.57 °C | -0.26 °C | 1.38 °C | 0.65 °C | 0.25 °C | 9.66 °C | 0.37 °C |
| Cn1ncc(Cl)c1-c1cc(C(=O)N[C@H](CN)Cc2ccc(F)c(F)c2)oc1Cl | -0.41 °C | 1.78 °C | -0.33 °C | 1.08 °C | 0.15 °C | 1.66 °C | -0.06 °C | 1 °C | 0.44 °C | 1.06 °C | 1.78 °C | 0.8 °C | 1.33 °C | 0.28 °C | 0.45 °C | 0.03 °C | 0.82 °C | 0.49 °C | 0.41 °C | 1.67 °C |
| Cc1cc(CS(=O)(=O)c2ccccc2)cc(OCc2ccc(CN3CCC[C@@H]3CO)cc2)c1 | 0.31 °C | 1.37 °C | 0.19 °C | -0.27 °C | -0.13 °C | 0.3 °C | -13.5 °C | 0.65 °C | 0.36 °C | -0.24 °C | 0.61 °C | 0.03 °C | 1.22 °C | -0.1 °C | -0.36 °C | 0.62 °C | 0.61 °C | 0.53 °C | -0.41 °C | 0.96 °C |
| CC(C)(O)CC(=O)NCCn1ccc2ncnc(Nc3ccc(Oc4cccc(C(F)(F)F)c4)c(Cl)c3)c21 | 1.78 °C | 3.42 °C | 1.92 °C | 0.44 °C | 1.32 °C | 1.64 °C | 3.99 °C | 2.26 °C | 1.72 °C | 4.47 °C | 2.91 °C | 5.27 °C | 0.11 °C | 1.26 °C | 1.33 °C | 1.03 °C | 1.53 °C | 0.93 °C | 1.51 °C | 0.83 °C |
| CNC(=O)c1ccccc1Nc1nc(Nc2ccc(N3CCOCC3)cc2OC)ncc1Cl | 0.74 °C | 1.05 °C | 1.53 °C | -0.3 °C | 0.28 °C | 0.37 °C | -6.71 °C | 0.8 °C | 0.36 °C | 1.17 °C | 2.81 °C | 0.04 °C | 1.25 °C | 0.09 °C | 0.32 °C | 2.69 °C | 0.19 °C | 4.3 °C | 5.33 °C | 1.35 °C |
| CS(=O)(=O)c1ccc(-c2cnc(N)c(C(=O)Nc3ccccc3)n2)cc1 | 1.64 °C | 0.51 °C | 0.6 °C | 0 °C | 5.11 °C | 1.15 °C | 1.65 °C | 0.08 °C | 0.3 °C | 0.77 °C | 0.59 °C | 1.29 °C | 0.17 °C | 0.26 °C | 0.52 °C | 1.04 °C | 0.54 °C | 0.71 °C | -0.32 °C | -0.36 °C |

— the supplement of paper PMC9694430
